# Assay results reported in the supplement of paper PMC6522484.
# ± gives the standard deviation of the averaged measurements.
# How the values were obtained:
# DLD1 [1] = assay: cell viability (CellTiter-Glo) relative to plate median (fraction of plate median); higher = more viable cells; conditions: 5 µM; treatment time 24 h; reporter: 7TFP
# Summary of the method: (§1)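 Each entry is a luminescence signal normalised to the plate median, averaged over independent replicates. The replicate count was two, and the cells were colorectal cancer lines with stable lentiviral TCF/Wnt firefly luciferase reporters exposed to library compounds at a final 5 µM for 24 h. Firefly luciferase and CellTiterGlo were measured on parallel plates.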
# HCT116 [2] = assay: as above; conditions: 5 µM; treatment time 24 h; reporter: TCF4/Wnt
# Summary of the method: as §1
# SW480 [3] = assay: as above; conditions: 5 µM; treatment time 24 h; reporter: 7TFP
# Summary of the method: as §1
# DLD1 [4] = assay: TCF/Wnt firefly luciferase reporter signal relative to plate median (fraction of plate median); higher = higher Wnt reporter signal; conditions: 5 µM; treatment time 24 h; reporter: 7TFP
# Summary of the method: as §1
# SW480 [5] = assay: as above; conditions: 5 µM; treatment time 24 h; reporter: 7TFP
# Summary of the method: as §1
# DLD1 [6] = assay: cell viability (CellTiter-Glo) relative to plate median (fraction of plate median); higher = more viable cells; conditions: 10 µM, treatment time 24 h
# Summary of the method: (§2)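 Colorectal cancer cell lines carrying stably transduced lentiviral TCF/Wnt firefly luciferase reporters (7TFP or TCF4/Wnt) were plated in 384-well plates and treated 24 h later with kinase inhibitor library compounds at a final 10 µM for 24 h. Firefly luciferase or CellTiterGlo luminescence was read on parallel plates with a Tecan F500 reader. Signals were normalised per well to the plate median in webcellHTS2 (additive, no log transformation), and values are the mean of two independent replicates.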
# HCT116 [7] = assay: as above; conditions: 10 µM; treatment time 24 h; reporter: TCF4/Wnt
# Summary of the method: as §2
# SW480 [8] = assay: as above; conditions: 10 µM; treatment time 24 h; reporter: 7TFP
# Summary of the method: as §2
# DLD1 [9] = assay: TCF/Wnt firefly luciferase reporter signal relative to plate median (fraction of plate median); higher = higher Wnt reporter signal; conditions: 10 µM, treatment time 24 h
# Summary of the method: as §2
# HCT116 [10] = assay: as above; conditions: 10 µM; treatment time 24 h; reporter: TCF4/Wnt
# Summary of the method: as §2
# SW480 [11] = assay: as above; conditions: 10 µM; treatment time 24 h; reporter: 7TFP
# Summary of the method: as §2
smiles,measurement,setting,value
CC1(C)O[C@@H]2C[C@H]3[C@@H]4C[C@H](F)C5=CC(=O)C=C[C@]5(C)[C@@]4(F)[C@@H](O)C[C@]3(C)[C@]2(C(=O)CO)O1,cell viability,DLD1 [1],0.955 ± 0.11
same,cell viability,HCT116 [2],1 ± 0.093
same,cell viability,SW480 [3],0.975 ± 0.05
same,TCF/Wnt firefly luciferase reporter signal,DLD1 [4],0.974 ± 0.032
same,TCF/Wnt firefly luciferase reporter signal,SW480 [5],0.944 ± 0.038
COc1ccc(C(C)=O)c(O)c1,cell viability,DLD1 [1],1 ± 0.037
same,cell viability,HCT116 [2],1.04 ± 0.09
same,cell viability,SW480 [3],1.05 ± 0.014
same,TCF/Wnt firefly luciferase reporter signal,DLD1 [4],1.06 ± 0.071
same,TCF/Wnt firefly luciferase reporter signal,SW480 [5],1.03 ± 0.068
C=CC(=O)Nc1ccc2ncnc(Nc3ccc(OCc4cccc(F)c4)c(Cl)c3)c2c1,cell viability,DLD1 [6]; reporter: 7TFP,1.02 ± 0.03
same,cell viability,DLD1 [6]; reporter: TCF4/Wnt,1.06 ± 0.085
same,cell viability,HCT116 [7],0.998 ± 0.017
same,cell viability,SW480 [8],1 ± 0.07
same,TCF/Wnt firefly luciferase reporter signal,DLD1 [9]; reporter: 7TFP,0.691 ± 0.0099
same,TCF/Wnt firefly luciferase reporter signal,DLD1 [9]; reporter: TCF4/Wnt,0.879 ± 0.2
same,TCF/Wnt firefly luciferase reporter signal,HCT116 [10],0.686 ± 0.33
same,TCF/Wnt firefly luciferase reporter signal,SW480 [11],1.09 ± 0.11
C/C=C(\C)C(=O)[C@@H](C)/C=C(\C)[C@H]1O[C@@](O)([C@@](O)(CC)C(=O)N[C@@H]2C(=O)N3NCCC[C@@H]3C(=O)N(O)[C@@H](C)C(=O)N(C)[C@H](C)C(=O)N3NCCC[C@H]3C(=O)N[C@H]([C@H](C)O)C(=O)O[C@H]2C(C)C)CC[C@@H]1C,cell viability,DLD1 [1],0.983 ± 0.053
same,cell viability,HCT116 [2],1.01 ± 0.17
same,cell viability,SW480 [3],1.08
same,TCF/Wnt firefly luciferase reporter signal,DLD1 [4],1.01 ± 0.065
same,TCF/Wnt firefly luciferase reporter signal,SW480 [5],1.06 ± 0.035
CC[N+](C)(C)c1cccc(O)c1,cell viability,DLD1 [1],0.956 ± 0.091
same,cell viability,HCT116 [2],0.984 ± 0.013
same,cell viability,SW480 [3],0.908 ± 0.041
same,TCF/Wnt firefly luciferase reporter signal,DLD1 [4],0.92 ± 0.14
same,TCF/Wnt firefly luciferase reporter signal,SW480 [5],0.915 ± 0.044
Cc1cc(C(=O)NOCCO)c(Nc2ccc(I)cc2F)n(C)c1=O,cell viability,DLD1 [6]; reporter: 7TFP,1.19 ± 0.042
same,cell viability,DLD1 [6]; reporter: TCF4/Wnt,1.15 ± 0.042
same,cell viability,HCT116 [7],0.889 ± 0.075
same,cell viability,SW480 [8],1.105 ± 0.0071
same,TCF/Wnt firefly luciferase reporter signal,DLD1 [9]; reporter: 7TFP,1.635 ± 0.0071
same,TCF/Wnt firefly luciferase reporter signal,DLD1 [9]; reporter: TCF4/Wnt,1.58 ± 0.25
same,TCF/Wnt firefly luciferase reporter signal,HCT116 [10],1.17 ± 0.13
same,TCF/Wnt firefly luciferase reporter signal,SW480 [11],1.89 ± 0.22
O=C(O)c1ccccc1OP(=O)(O)O,cell viability,DLD1 [1],0.9465 ± 0.0035
same,cell viability,HCT116 [2],0.9665 ± 0.0092
same,cell viability,SW480 [3],0.911 ± 0.028
same,TCF/Wnt firefly luciferase reporter signal,DLD1 [4],0.939 ± 0.042
same,TCF/Wnt firefly luciferase reporter signal,SW480 [5],0.932 ± 0.04
Cc1oc(=O)c2c(O)cccc2c1CO [8-Hydroxy-4-hydroxymethyl-3-methyl-isocumarin],cell viability,DLD1 [1],0.926 ± 0.032
same,cell viability,HCT116 [2],0.925 ± 0.027
same,cell viability,SW480 [3],0.98 ± 0.021
same,TCF/Wnt firefly luciferase reporter signal,DLD1 [4],1.01 ± 0.13
same,TCF/Wnt firefly luciferase reporter signal,SW480 [5],0.993 ± 0.0099
CC(C)NC[C@@H](C(=O)N1CCN(c2ncnc3c2[C@H](C)C[C@H]3O)CC1)c1ccc(Cl)cc1,cell viability,DLD1 [6]; reporter: 7TFP,0.947 ± 0.031
same,cell viability,DLD1 [6]; reporter: TCF4/Wnt,1.1 ± 0.021
same,cell viability,HCT116 [7],0.917 ± 0.0092
same,cell viability,SW480 [8],1.04 ± 0.042
same,TCF/Wnt firefly luciferase reporter signal,DLD1 [9]; reporter: 7TFP,0.922 ± 0.029
same,TCF/Wnt firefly luciferase reporter signal,DLD1 [9]; reporter: TCF4/Wnt,0.951 ± 0.31
same,TCF/Wnt firefly luciferase reporter signal,HCT116 [10],1.08 ± 0.27
same,TCF/Wnt firefly luciferase reporter signal,SW480 [11],0.999 ± 0.016
CCC(=O)NCC[C@@H]1CCc2ccc3c(c21)CCO3,cell viability,DLD1 [1],1.04 ± 0.021
same,cell viability,HCT116 [2],1.15 ± 0.092
same,cell viability,SW480 [3],1.06 ± 0.028
same,TCF/Wnt firefly luciferase reporter signal,DLD1 [4],0.827 ± 0.037
same,TCF/Wnt firefly luciferase reporter signal,SW480 [5],0.91 ± 0.023
CC(=O)NS(=O)(=O)c1ccc(N)cc1,cell viability,DLD1 [1],1.07 ± 0.05
same,cell viability,HCT116 [2],0.978 ± 0.088
same,cell viability,SW480 [3],1.05 ± 0.057
same,TCF/Wnt firefly luciferase reporter signal,DLD1 [4],1.01 ± 0.22
same,TCF/Wnt firefly luciferase reporter signal,SW480 [5],0.854 ± 0.023
CC(C)(C(=O)O)c1ccc(C(O)CCCN2CCC(C(O)(c3ccccc3)c3ccccc3)CC2)cc1 (centres undefined),cell viability,DLD1 [1],1.05 ± 0.078
same,cell viability,HCT116 [2],0.899 ± 0.049
same,cell viability,SW480 [3],1.055 ± 0.0071
same,TCF/Wnt firefly luciferase reporter signal,DLD1 [4],1.05 ± 0.028
same,TCF/Wnt firefly luciferase reporter signal,SW480 [5],1.13
